Results reported in PubChem BioAssay AID463173 (ICCB-Longwood Screening Facility, Harvard Medical School, 2010).
Screen size: about 52,000 compounds; about 4,300 (8.3%) were called active. Cut-off read from the data, not from the text of the source: active = survival mostly below about 52% (no sharp cut-off); inactive = mostly above about 56%. What follows is part of a selection rich in actives, with near analogues and random picks from the rest.

System: DeltatarO mutant
Assay: S. aureus survival, RN4220 and DeltatarO strains – OD600, teichoic acid synthesis inhibitors, primary screen (AID 463173)
Conditions: S. aureus RN4220 wild type/DeltatarO growth, OD600, 18 h, active compounds read low, screened at 18.75 µg/mL (by protocol)

SMILES	survival
Cc1ccc(CSCCNC(=O)C2CCN(S(=O)(=O)Cc3ccccc3)CC2)cc1	99% (inactive)
CCc1cc(C(=O)Nc2sc(C)c(CC)c2C#N)no1	35% (active)
CCCc1nc2sc3c(c2c(=O)n1N)CCCC3	97% (inactive)
Cc1n[nH]c(C)c1S(=O)(=O)N(CC(=O)NC(C)c1ccccc1)c1ccc(C(C)C)cc1 (configuration not stated)	54% (active)
CCCNC(=O)C1CCC(Cn2c(=O)c3sccc3n(CC(=O)N3CCC(C)CC3)c2=O)CC1 (configuration not stated)	73% (inactive)
Cc1ccc(C)c(NC(=O)C2CCN(c3nn4c(=O)cc(C)nc4s3)CC2)c1	106% (inactive)
COc1ccc(CCNCc2c(C(=O)O)c(C)n(Cc3c(F)cccc3Cl)c2C)cc1OC	121% (inactive)
O=C(Nc1ccc(F)cc1)[C@H](Cc1ccccc1)N1Cc2ccccc2C1=O	89% (inactive)
COc1ccc(-n2nc(C(=O)Nc3ccc(C)cn3)c3c4ccccc4n(C)c3c2=O)cc1Cl	98% (inactive)
Cc1csc2nc(CCNS(=O)(=O)c3ccccc3)cn12	79% (inactive)
Cc1cc(NC(=O)Cc2ccccc2)cc(-c2nc3ccccc3o2)c1O	79% (inactive)
CCOc1ccc(C(=O)NC2CCN(C(=O)NCc3ccccc3)CC2)cc1	84% (inactive)
CCNC(=O)c1sc2ccccc2c1Cl	105% (inactive)
Cc1ccc(/C=C/c2onc(C)c2S(=O)(=O)N2CCC(C(=O)N3CCN(c4cccc(C)c4)C(C)C3)CC2)cc1 (configuration not stated)	67% (inactive)
COc1cc(OC)cc(C(=O)Nc2cc(-c3nc4cc(Cl)ccc4o3)ccc2Cl)c1	71% (inactive)
C#CCOc1ccc(-c2nnc(Nc3cccc(C)c3)c3ccccc23)cc1	31% (active)
COC(=O)c1c(NC(=O)COc2ccc(OC)cc2)sc2c1CCC(C)C2 (configuration not stated)	66% (inactive)
Cc1ccc(C)c(Cn2c(=O)n(CC3CCC(C(=O)N4CCOCC4)CC3)c(=O)c3sccc32)c1 (configuration not stated)	80% (inactive)
O=C(Cn1cc(C(=O)c2cccs2)c2ccccc21)Nc1ccc(Br)cc1	127% (inactive)
COC(=O)c1ccccc1NC(=O)CSc1n[nH]c(CC(C)C)n1	47% (inactive)
Cc1cccc(NS(=O)(=O)c2ccc3c(c2)[C@H]2C=CC[C@H]2[C@@H](c2ccc(F)cc2)N3)c1	39% (active)
COC(=O)c1ccc(NC(=O)Cn2c(=O)oc3ccccc32)cc1	69% (inactive)
COc1cc(C2c3c(-c4ccccc4O)n[nH]c3C(=O)N2Cc2ccco2)ccc1OCC(C)C (configuration not stated)	7% (active)

SMILES	survival
CCOc1ccc(NC(=O)c2cc3cc4ccc(C)cc4nc3o2)cc1	83% (inactive)
O=S(=O)(c1ccccc1)c1cccc(S(=O)(=O)N2CCCC2)c1	86% (inactive)
COc1ccccc1-c1nc2c3c(-c4ccccc4)c(-c4ccccc4)oc3ncn2n1	70% (inactive)
O=C(NC1CC(=O)N(c2ccc(F)cc2)C1)c1ccc2c(c1)OCO2 (configuration not stated)	75% (inactive)
CCOc1ccc(CNCc2c(C(=O)O)n(Cc3ccc(C)cc3)c3cc(C)ccc23)cc1	12% (active)
COc1ccc(-c2cc(-c3ccccc3)nc(SCC(=O)Nc3ccccc3C)c2C#N)cc1	56% (active)
CC(C)(C)C(=O)CSc1nc2ccsc2c(=O)n1Cc1ccccc1F	126% (inactive)
COc1ccc(-c2nc(CSCC(=O)NCc3ccccc3Cl)c(C)o2)cc1OC	46% (active)
COc1cc(CNc2ccc3c(c2)ncn3C(C)C)cc(OC)c1OC	64% (inactive)
Cc1ccc(CNC(=O)CCCN2C(=O)CCn3nc(-c4cn(C)c5ccccc45)cc32)cc1	87% (inactive)
CN(Cc1ccccc1)Cn1[nH]c(=O)ccc1=O	110% (inactive)
O=C(Nc1cccc(C(=O)OCc2cc(=O)n3nc(C4CC4)sc3n2)c1)c1ccccc1	6% (active)
CN(Cc1ccccc1)C1CCNCC1	90% (inactive)
Cc1ccc(-c2cc(-c3ccccc3)nc(N3CCCC3)n2)cc1	115% (inactive)
COc1ccc(C2Sc3ccccc3NC3=C2C(=O)c2ccccc23)c(OC)c1OC (configuration not stated)	77% (inactive)
CCCN(CCC)S(=O)(=O)c1ccc(C(=O)N2CCC(=O)c3ccccc32)cc1	94% (inactive)
Cc1ccc(Cl)cc1-n1ncc2c(NC3CCCCC3)ncnc21	54% (inactive)
Cc1cc(C)c(NC(=O)Cn2cnc3c(oc4ccccc43)c2=O)c(C)c1	69% (inactive)
CCOC(=O)C1CCN(C(c2cc3ccc(OC)cc3n3nnnc23)c2nnnn2C2CCCC2)CC1 (configuration not stated)	101% (inactive)
Cc1oc(C(=O)O)cc1CSC(C)C(=O)O (configuration not stated)	88% (inactive)
CCc1ccc(NC(=O)c2cc(S(=O)(=O)N3CCCCCC3)ccc2F)cc1	99% (inactive)
CC1CN(C(=O)CCC(=O)Nc2cc(F)ccc2F)c2ccccc2S1 (configuration not stated)	51% (inactive)
Cc1ccc(C)c(N2CCN(C(=O)c3ccc(NC(=O)c4nsc5ccccc45)cc3)CC2)c1	67% (inactive)

SMILES	survival
COc1ccc(CCNC(=O)c2nc(SCc3ccc(C)cc3)ncc2Cl)cc1OC	65% (inactive)
Cc1ccc(CNC(=O)c2c(O)nc3ccccn3c2=O)cc1	89% (inactive)
Cc1cccc(NC(=O)c2ccc(-n3c(C)nnc3C)cc2)c1	88% (inactive)
CCN(CC)C(=O)CSc1nc2c(c(=O)n(C)c(=O)n2C)n1Cc1ccccc1	76% (inactive)
CC(C)OC(=O)c1ccc(Cn2nnc3sc4c(c3c2=O)CCCC4)cc1	20% (active)
CCOc1ccc(NS(=O)(=O)c2ccc3[nH]cc(C(=O)N4CCCC4)c(=O)c3c2)cc1	85% (inactive)
CCOC(=O)c1ccccc1NC(=O)c1nn(C)c2c1COc1ccccc1-2	59% (inactive)
CC(C)NC(=O)c1ccc2c(c1)nnn2C	78% (inactive)
Cc1cc(=O)[nH]c(Nc2nc3ccccc3[nH]2)n1	71% (inactive)
CC(C)c1nc2ccccn2c1NC1CCCCC1	102% (inactive)
CCOc1ccc(NC(=O)Cn2cc(C(=O)c3ccco3)c3ccccc32)cc1	63% (inactive)
O=C(Nc1onc2c1CCCC2)c1ccccc1	105% (inactive)
CC1CCc2c(sc3nnn(CCCCOc4ccc(Cl)cc4)c(=O)c23)C1 (configuration not stated)	107% (inactive)
CCOc1ccc(CCNC(=O)CS(=O)(=O)Cc2nc(-c3ccc(OC)cc3)oc2C)cc1	83% (inactive)
Cc1ccc(NC(=O)c2ccco2)nc1	108% (inactive)
O=C(Cc1ccccc1)Nc1sc2c(c1C(=O)Nc1ccc(Br)cc1)CCCC2	57% (active)
COCCN(C(=O)c1ccccc1)c1nnc(-c2ccncc2)s1	94% (inactive)
CCNC(=O)CC1C(=O)N(c2ccc(C)cc2)C(=O)N1CCC(C)C (configuration not stated)	91% (inactive)
COC(=O)c1cc2sccc2n1Cc1nc(-c2ccc(C)cc2)oc1C	28% (active)
O=S(=O)(NCCS(=O)(=O)N1CCN(c2cccc(Cl)c2)CC1)c1ccc(F)cc1	83% (inactive)
Cc1cc(C)c(Nc2nn3c(=O)c4cc5c(cc4nc3s2)OCO5)c(C)c1	51% (inactive)
CN(C)c1cccc(C(=O)N2CCC(c3ccncc3)CC2)c1	88% (inactive)
CCOc1cc(CNC(=O)Cn2c(=O)c3cccn3c3ccc(F)cc32)cc(OCC)c1OCC	50% (inactive)

SMILES	survival
Cn1c(=O)c(=O)n(C)c2cc(S(=O)(=O)CCC(=O)Nc3cccc(C(F)(F)F)c3)ccc21	80% (inactive)
CCN(CC)S(=O)(=O)c1ccc2c(c1)c(=O)c(C(=O)NCCc1ccccc1)cn2C	85% (inactive)
COc1ccc(OC(C)C(=O)NCc2nc(-c3cccc(C)c3)no2)cc1 (configuration not stated)	61% (inactive)
CC(C)Cn1c(SCc2cccc(F)c2)nc2ccsc2c1=O	74% (inactive)
CC1Cc2ccccc2N1S(=O)(=O)c1nnc(NC(=O)c2ccccc2)s1 (configuration not stated)	12% (active)
CC(=O)c1ccc(NC(=O)CSc2cn(CC(=O)N3CCCCC3)c3ccccc23)cc1	63% (inactive)
Cc1ccc(CNC(=O)c2sc3nc(-c4ccccc4)cn3c2C)cc1	123% (inactive)
CC(C)N(C(=O)CSc1nnc(Cn2nnc3ccccc32)n1C)C(C)C	81% (inactive)
Cc1cccn2c(=O)c(/C=C(\C#N)c3nc4ccccc4[nH]3)c(Oc3ccc(C(C)(C)C)cc3)nc12	93% (inactive)
COc1ccccc1NC(=O)c1cc2c(n(-c3ccc(C)cc3)c1=O)CC(C)(C)CC2=O	45% (active)
CCOc1ccc(CNC(=O)c2cnc3sc(N4CCCCCC4)nn3c2=O)cc1OC	83% (inactive)
CN(C)c1ccc(CNC(=O)CN2C(=O)CCn3nc(-c4cn(C)c5ccccc45)cc32)cc1	54% (inactive)
N#Cc1c(N)nc2c(c1-c1ccccc1)CCCC2	102% (inactive)
OC(CNCc1ccccn1)COc1ccc(OCC(O)CNCc2ccccn2)cc1 (configuration not stated)	96% (inactive)
Cc1ccc(S(=O)(=O)c2nc(-c3ccco3)oc2SCc2ccccc2Cl)cc1	61% (inactive)
Cc1ccc2nc(-c3ccc(Cl)c(NC(=O)COc4ccc(C(C)C)cc4)c3)oc2c1	42% (active)
CCCCCS(=O)(=O)c1oc(-c2cccs2)nc1S(=O)(=O)c1ccc(C)cc1	3% (active)
CCn1c(=O)cc(SCC(=O)Nc2ccc(C)c(F)c2)c2ccccc21	89% (inactive)
Cc1ccc(Nc2c(-c3cccs3)nc3nc(C)cc(C)n23)cc1	15% (active)
O=C(CNCC1CCCCC1)Nc1cccc(F)c1	88% (inactive)
CCN(c1cccc(C)c1)S(=O)(=O)c1cc2c(cc1C)n(C)c(=O)c(=O)n2C	85% (inactive)
Cc1cc(C)c(NC(=O)Cn2c(=O)n(-c3cccc(C(F)(F)F)c3)c(=O)c3c(C)c(C)sc32)c(C)c1	92% (inactive)
CCCCC(=O)Nc1cccc(OCc2cc(=O)n3ccccc3n2)c1	87% (inactive)
